# PubChem BioAssay
# Active and inactive are the calls of the source. Unless noted, no stated cut-off is given here; in the data, active means inhibition above about 80%; inactive means the rest.
# What was measured:
# [1] = LFS_MB_P medulloblastoma growth inhibition, cell-based, chromothripsis tumors, cisplatin or BGB combos (AID 1671449); conditions: LFS_MB_P medulloblastoma cells;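 further: cells exposed for 96 hours; 0% = vehicle DMSO and 100% = killing by high DMSO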
# [2] = HDN33 neuroblastoma growth inhibition, cell-based, chromothripsis tumors, cisplatin or BGB combos (AID 1671450); conditions: HDN33 neuroblastoma cells, stronger effect = higher value;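 further: cells exposed to compound for four days; 0% = vehicle DMSO and 100% = cell killing by high DMSO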
# [3] = ICB984 medulloblastoma cell growth inhibition, synergistic combos for chromothripsis tumors, cisplatin or BGB combos (AID 1671451; call rule not given here;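 further: cells exposed for 96 hours before readout; 0% = vehicle DMSO and 100% = killing by high DMSO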); conditions: ICB984 medulloblastoma cells, drug combinations, stronger effect = higher value
# [4] = LFS_MB_1R medulloblastoma cell growth inhibition, synergistic combos for chromothripsis tumors, cisplatin or BGB combos (AID 1671452); conditions: LFS_MB_1R medulloblastoma cells, stronger effect = higher value;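 further: cells exposed for 96 hours before readout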
# [5] = HTB85 osteosarcoma cell growth inhibition, synergistic combos for chromothripsis tumors, BGB or cisplatin IC20 combos (AID 1671453); conditions: HTB85 osteosarcoma cells, drug combinations, stronger effect = higher value;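 further: cells exposed for 96 hours before readout; 0% = vehicle DMSO and 100% = high DMSO killing control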
# [6] = CRL2098 osteosarcoma cell growth inhibition, synergistic combos for chromothripsis tumors, BGB or cisplatin IC20 combos (AID 1671454); conditions: CRL2098 osteosarcoma cells, drug combinations, stronger effect = higher value;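 further: cells exposed for 96 h before readout; 0% = vehicle DMSO and 100% = killing by high DMSO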
# [7] = HD-MB03 medulloblastoma cell growth inhibition, synergistic combos for chromothripsis tumors, BGB or cisplatin IC20 combos (AID 1671455; in the data active means inhibition above about 83%;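 further: 0% = vehicle DMSO and 100% = high DMSO as cytotoxic control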); conditions: HD-MB03 medulloblastoma cells, stronger effect = higher value
# [8] = UWB1.289 ovarian carcinoma cell growth inhibition, synergistic combos for chromothripsis tumors, BGB or cisplatin combos (AID 1671456); conditions: UWB1.289 ovarian carcinoma cells, stronger effect = higher value;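 further: cells exposed to compound for four days; 0% = vehicle DMSO and 100% = killing by high DMSO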
# [9] = LFS_MB_2R medulloblastoma cell growth inhibition, synergistic combos for chromothripsis tumors, cisplatin combos (AID 1671457); conditions: LFS_MB_2R medulloblastoma cells, stronger effect = higher value;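 further: cells exposed to compound for four days before readout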
# [10] = MDA-MB-436 breast carcinoma cell growth inhibition, synergistic combos for chromothripsis tumors, BGB or cisplatin combos (AID 1671458; call rule not given here;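 further: cells exposed for 96 hours; 0% = vehicle DMSO and 100% = killing by high DMSO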); conditions: MDA-MB-436 breast carcinoma growth inhibition, drug combinations, stronger effect = higher value
# [11] = UWB1.289_BRCA1 ovarian cancer growth, cell-based, BGB or cisplatin combinations (AID 1671459); conditions: UWB1.289 BRCA1 ovarian carcinoma, drug combinations, stronger effect = higher value
# [12] = human astrocyte viability loss, single and combined drugs, cytotoxicity control for chromothriptic childhood tumor combination screen, cell-based, BGB or cisplatin IC20 combos (AID 1671460); conditions: Human astrocytes, drug combinations, stronger effect = higher value;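 further: cells exposed to compounds for 96 hours before viability readout; 0% = vehicle and 100% = killing control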
# [13] = growth inhibition of BT084 medulloblastoma cells, cell-based, ICGC_MB145, cisplatin and BGB IC40 combos (AID 1671461); conditions: drug combinations, stronger effect = higher value;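 further: cells exposed to drugs for 96 hours; 0% = vehicle DMSO and 100% = high DMSO full killing control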
# [14] = growth inhibition of RCMB18 medulloblastoma cells, cell-based, cisplatin and BGB IC40 combos (AID 1671462); conditions: stronger effect = higher value;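 further: cells exposed to compound for four days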
# [15] = growth inhibition of CRL1545 osteosarcoma cells, cell-based, cisplatin and BGB IC20 combos (AID 1671464); conditions: stronger effect = higher value;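 further: cells exposed to compound for 96 hours before readout; 0% = vehicle DMSO and 100% = high DMSO killing control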
# [16] = measured here: combination with BGB IC40, at 0.05 µM
# [17] = measured here: with BGB IC20 combination, at 0.5 µM
# [18] = measured here: with cisplatin IC20 combination, at 0.5 µM
# [19] = measured here: combination with cisplatin, at 0.5 µM
# [20] = measured here: combination with cisplatin, at 5 µM
structure (smiles),measurement,setting,value
CCC(Sc1nnc2c3ccccc3n(CC)c2n1)C(=O)Nc1ccccc1OC (stereo not drawn),inhibition,"[1]; at 0.5 µM, stronger effect = higher value",-17.9% (inactive)
same,inhibition,"[1]; measured here: combination with BGB IC20, at 0.005 µM",-26%
same,inhibition,"[1]; measured here: combination with BGB IC40, at 0.005 µM",87.7%
same,inhibition,[1]; [16],-14.4%
same,inhibition,"[1]; measured here: combination with cisplatin, at 0.5 µM, stronger effect = higher value",-20.5%
same,inhibition,"[1]; measured here: combination with cisplatin, at 5 µM, stronger effect = higher value",-38.2%
same,inhibition,"[2]; BGB combo, at 5 µM",-25%
same,inhibition,[2]; at 0.5 µM,-10.1% (inactive)
same,inhibition,"[2]; cisplatin combo, at 5 µM",7.7%
same,inhibition,[2]; [17],-15.6%
same,inhibition,[2]; [18],-11.8%
same,inhibition,"[2]; single agent, at 5 µM",1.35%
same,inhibition,"[3]; BGB IC20 combo, at 0.005 µM",-20.7%
same,inhibition,"[3]; BGB IC40 combo, at 0.005 µM",-12.8%
same,inhibition,"[3]; BGB IC40 combo, at 0.05 µM",-32.4%
same,inhibition,[3]; at 0.5 µM,-26.1% (inactive)
same,inhibition,"[3]; cisplatin combo, at 0.05 µM",-39.2%
same,inhibition,"[3]; cisplatin combo, at 0.5 µM",-34.7%
same,inhibition,"[3]; cisplatin combo, at 5 µM",-6.65%
same,inhibition,"[3]; measured here: 5 uM single agent, at 5 µM",-26%
same,inhibition,[4]; at 0.5 µM,-22.8% (inactive)
same,inhibition,[4]; [16],-32%
same,inhibition,[4]; [19],-18.6%
same,inhibition,[4]; [20],-34.1%
same,inhibition,[5]; at 0.5 µM,0.76% (inactive)
same,inhibition,"[5]; measured here: with BGB IC20, at 0.5 µM",6.64%
same,inhibition,"[5]; measured here: with BGB IC20, at 5 µM",-8.08%
same,inhibition,"[5]; measured here: with cisplatin IC20, at 0.5 µM",-8.64%
same,inhibition,"[5]; measured here: with cisplatin IC20, at 5 µM",-18%
same,inhibition,"[5]; single agent, at 5 µM",3.91%
same,inhibition,[6]; at 0.5 µM,-23.4% (inactive)
same,inhibition,"[6]; measured here: combination with BGB at IC20, at 0.5 µM",-38.3%
same,inhibition,"[6]; measured here: combination with cisplatin at IC20, at 0.5 µM",-32%
same,inhibition,[7]; at 0.5 µM,-13.9% (inactive)
same,inhibition,"[7]; measured here: combo with BGB at IC20, at 0.5 µM",-20.2%
same,inhibition,"[7]; measured here: combo with cisplatin at IC20, at 0.5 µM",-12.1%
same,inhibition,[8]; at 0.5 µM,1.85% (inactive)
same,inhibition,"[8]; measured here: inhibition with BGB combination, at 0.05 µM",-11.2%
same,inhibition,"[8]; measured here: inhibition with cisplatin combination, at 0.05 µM",-1.41%
same,inhibition,[9]; at 0.5 µM,-23.8% (inactive)
same,inhibition,[9]; [19],-34.2%
same,inhibition,[9]; [20],-45.7%
same,inhibition,[10]; at 0.5 µM,-18.3% (inactive)
same,inhibition,"[10]; measured here: BGB combination, at 0.5 µM",-16.3%
same,inhibition,"[10]; measured here: BGB combination, at 5 µM",-14.5%
same,inhibition,"[10]; measured here: cisplatin combination, at 0.5 µM",-37.5%
same,inhibition,"[10]; measured here: cisplatin combination, at 5 µM",-22%
same,inhibition,"[11]; BGB combination, concentration series, at 5 µM",-8.24%
same,inhibition,[11]; at 0.5 µM,0.44% (inactive)
same,inhibition,"[11]; cisplatin combination, concentration series, at 5 µM",11.1%
same,inhibition,[12]; at 0.5 µM,10.6% (inactive)
same,inhibition,"[12]; measured here: combo with BGB IC20, at 0.5 µM",14.7%
same,inhibition,"[12]; measured here: combo with cisplatin IC20, at 0.5 µM",10.3%
same,inhibition,[13]; at 0.5 µM,-2.76% (inactive)
same,inhibition,"[13]; cisplatin combination, at 0.5 µM",-8.44%
same,inhibition,"[13]; cisplatin combination, at 5 µM",-148%
same,inhibition,"[13]; measured here: BGB IC40 combination 0.05 uM, at 0.05 µM",-28.4%
same,inhibition,"[13]; single agent, at 5 µM",-15.3%
same,inhibition,[14]; at 0.5 µM,-9.8% (inactive)
same,inhibition,"[14]; cisplatin combo, at 5 µM",-1.17%
same,inhibition,"[14]; measured here: BGB IC40 combination, at 0.05 µM",-28%
same,inhibition,[14]; [19],-27.5%
same,inhibition,"[14]; single agent, at 5 µM",-2.94%
same,inhibition,[15]; at 0.5 µM,-6.26% (inactive)
same,inhibition,[15]; [17],3.68%
same,inhibition,[15]; [18],-13%
same,inhibition,"[15]; single agent, at 0.05 µM",-16.5%
same,inhibition,"[15]; single agent, at 5 µM",1.47%
